Compound activity: PubChem BioAssay, Milwaukee Institute for Drug Discovery
Hits are enriched below; roughly 6.9% of the tested compounds scored in any of these assays.
NS3h inh CB = blocks HCV NS3 helicase binding to DNA; AID 687043; NS3h Cy5-dT15 DNA binding, fluorescence polarization; 16,000 compounds, 1.6% hits; inhibition, % at 100 µM;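 active = inhibition above the average over every tested compound plus 3 SD, cut at about 40% in these data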
Cy5 interf NS3h = counter-screen for HCV NS3 helicase inhibitors: fluorescence interference | Cy5-dT15 DNA with NS3h; actives lie on both sides; signal over control mean, under 1 quenches | fluorescence interference ratio at 100 µM | 16,000 compounds, 6% hits | AID 720488;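 active = compound fluorescence over control fluorescence at most 0.8, a quencher, or at least a set upper limit, an enhancer; inactive = ratio between 0.8 and the set upper limit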
HCV NS3h conf = hepatitis C NS3 helicase inhibition, confirmation; NS3h binding to Cy5-dT15 DNA, fluorescence polarization; shares compounds with NS3h inh CB; AID 720485; inhibition, % at 100 µM; 240 compounds, 20% hits;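 active = percent inhibition of 50% or more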
SSB-DNA FP CB = disrupts E. coli SSB binding to DNA in counter-screen; inhibition, % at 100 µM; E. coli SSB binding Cy5-dT15, fluorescence polarization; 240 compounds, 40% hits; AID 720486; shares compounds with NS3h inh CB;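 active = inhibition of at least 50%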;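 also: displacers lower Cy5 polarization so higher inhibition means more SSB displaced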
Target sequence (P0AGE0 whole entry, looked up): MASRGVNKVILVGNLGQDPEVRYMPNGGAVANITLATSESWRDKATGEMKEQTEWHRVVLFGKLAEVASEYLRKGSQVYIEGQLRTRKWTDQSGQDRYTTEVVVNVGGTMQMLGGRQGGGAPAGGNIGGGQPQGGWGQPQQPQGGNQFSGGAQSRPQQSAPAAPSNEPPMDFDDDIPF
Cy5 SSB fluor CB = enhances or quenches Cy5-DNA fluorescence with E. coli SSB | Cy5-dT15/E. coli SSB fluorescence interference; actives lie on both sides | shares compounds with NS3h inh CB | fluorescence interference ratio at 100 µM | AID 720487 | 240 compounds, 8% hits;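 active = fluorescence interference ratio at or above 1.2, signal boosting, or at or below 0.8, signal quenching; inactive = ratio between 0.8 and 1.2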;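 also: ratio of compound well signal to mean negative control signal so 1 means no effect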
Cy5 fluor confirm = confirmation counter-screen for HCV NS3 helicase inhibitors: fluorescence interference | shares compounds with NS3h inh CB | Cy5-dT15 DNA/NS3h fluorescence interference counterscreen | fluorescence interference ratio at 100 µM, hits read low | 240 compounds, 44% hits;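 active = fluorescence interference ratio at or below 0.8 quencher or at or above a set limitenhancer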;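 also: ratio of compound fluorescence to mean of negative controls so 1 means no interference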
* marks the source's active call; other numbers are inactive results; nt = no result shown.

SMILES	NS3h inh CB	Cy5 interf NS3h	HCV NS3h conf	SSB-DNA FP CB	Cy5 SSB fluor CB	Cy5 fluor confirm
Cc1ccc(CO/N=C(/N)c2nonc2N)c(C)c1	9	0.85	nt	nt	nt	nt
CN(C)c1ccc(NC(=O)C(N)=O)cc1	5	1	nt	nt	nt	nt
Cc1ccc(/C(N)=N\OC(=O)c2ccc([N+](=O)[O-])cc2)cc1	31	0.87	nt	nt	nt	nt
CN1C(=O)/C(=C\c2cn(CCOc3ccc(Br)cc3)c3ccccc23)SC1=S	22	0.93	nt	nt	nt	nt
CN(C)c1ccc(C(=O)Nc2ccc(S(N)(=O)=O)cc2)cc1	78*	0.84	57*	49	0.83	0.78*
CCOc1ccc(S(=O)(=O)N(CC(=O)Nc2ccc(C)cc2)c2ccc(C)cc2)cc1	-5	0.97	nt	nt	nt	nt
COc1cc(/C=C2/SC(=S)NC2=O)ccc1OC(=O)c1ccccc1Br	42*	1.1	8	2	1	0.78*
CC1=NN(c2ccccc2)C(=O)C1=Cc1c(O)n(-c2ccc(F)cc2)[nH]c1=O	-1	0.86	nt	nt	nt	nt
COC(=O)c1ccc(OCC(O)CN(C)C)cc1 (stereo not given)	10	0.76*	nt	nt	nt	nt
COc1ccc(N(CC(=O)O)S(=O)(=O)c2ccccc2)cc1	6	0.98	nt	nt	nt	nt
O=C(Nc1ccc(NC(=O)c2ccc(Cl)cc2Cl)c(Cl)c1)c1ccccc1	4	0.99	nt	nt	nt	nt
O=C1C=CC(=O)N1c1ccccc1N1C(=O)C=CC1=O	81*	1	63*	11	0.98	0.95
COc1ccc2occ(C(=O)c3ccc([N+](=O)[O-])cc3)c2c1	5	1	nt	nt	nt	nt
O=C(/C=C/c1ccc(S(=O)(=O)Nc2ccccc2)cc1)C1C(=O)c2ccccc2C1=O	-38	0.47*	nt	nt	nt	nt
Cc1ccc(S(=O)(=O)N(CCc2ccccc2)CC(=O)NCc2ccco2)cc1	15	0.99	nt	nt	nt	nt
O=[N+]([O-])c1ccc(-n2ncnc2-c2cccc(Br)c2)c(Cl)c1	1	0.96	nt	nt	nt	nt
COc1ccc(NC(=O)CN(c2ccc(C(C)C)cc2)S(=O)(=O)c2ccccc2)c(OC)c1	9	1	nt	nt	nt	nt
Cc1ccccc1-n1c(O)c(C=C2C=CC=N2)c(=O)[nH]c1=S	63*	0.75*	58*	140*	0.72*	0.74*
CN(C)c1ccc(/C=C(\NC(=O)c2ccccc2)C(=O)N/N=C\c2cc(O)ccc2[N+](=O)[O-])cc1	45*	0.65*	25	76*	0.79*	0.73*
CC(=O)CC(=O)Nc1ccnn1-c1ccccc1	7	0.98	nt	nt	nt	nt
Cc1ccc2nsnc2c1NC(=O)c1cc(Cl)ccc1Cl	6	1	nt	nt	nt	nt
Cc1cc(C)c(-n2c(O)c(C=C3C=Nc4ccccc43)c(=O)[nH]c2=O)c(C)c1	3	1	nt	nt	nt	nt
Cc1ccccc1CN1CCN(S(C)(=O)=O)CC1	10	0.96	nt	nt	nt	nt
CCOC(=O)C1=C(C)N=c2s/c(=C\c3ccc([N+](=O)[O-])o3)c(=O)n2C1c1ccc(OCC)cc1 (stereo not given)	-6	0.86	nt	nt	nt	nt
Cc1ccc2nc(Nc3nc(C)cc(-c4ccccc4)n3)nc(C)c2c1	23	1.1	nt	nt	nt	nt
SMILES	NS3h inh CB	Cy5 interf NS3h	HCV NS3h conf	SSB-DNA FP CB	Cy5 SSB fluor CB	Cy5 fluor confirm
O=C1c2ccccc2NC(c2ccccc2O)N1c1ccc(Cl)cc1 (stereo not given)	-5	0.88	nt	nt	nt	nt
Cc1ccc(-c2nnc(SCC(=O)Nc3ccc(F)cc3)o2)cc1	62*	0.87	40	32	1	0.85
O=C1c2ccccc2-c2onc3ccc(N4CCCCC4)c1c23	52*	1.1	25	71*	1.2*	0.79*
COc1ccc2occ(C(=O)c3ccccc3Cl)c(=O)c2c1	57*	1	26	8	0.99	0.88
CC1=NN(C(=O)c2cccnc2)C(C)(O)C1(C)C (stereo not given)	-2	0.65*	nt	nt	nt	nt
O=C1S/C(=C\c2ccc(Br)o2)C(=O)N1c1ccc(Cl)cc1	4	0.91	nt	nt	nt	nt
Cc1ccc(C(=O)O/N=C(/N)c2ccccn2)cc1[N+](=O)[O-]	7	1	nt	nt	nt	nt
COc1ccc(/C=C/C(=O)N(C(C)C)C(C)C)cc1Br	8	1	nt	nt	nt	nt
Cc1c(C(=O)O)cccc1-n1c(C)ccc1C	97*	1.4*	67*	106*	0.94	0.95
CCOc1ccc(C(=O)Nc2ccc(N3CCOCC3)c(Cl)c2)cc1Cl	10	0.98	nt	nt	nt	nt
O=C(NCc1ccccc1)c1ccccc1Cl	7	0.79*	nt	nt	nt	nt
